Screens as filed in PubChem.
An excerpt weighted towards active compounds, which were near 19% of everything screened.
DT40 TDP1 no CPT = qHTS for Inhibitors of human tyrosyl-DNA phosphodiesterase 1 (TDP1): qHTS in cells in absence of CPT. DT40 Tdp1-/- hTDP1 cells, no CPT, ATP luminescence, 48 h. Potency, µM (top dose mostly 46.2 µM), actives largely listed as inhibitors. AID 686978, 2013. 420,000 tested, 15% active; also: nearly all actives have a fitted effect of over 55% in size
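Cells were dispensed at 400 per well, compounds added by pin tool, plates incubated ≥48 hr at 37 °C, then CellTiter-Glo added for 30 min at room temperature before luminescence reading. Line: DT40 Tdp1-/- complemented with hTDP1; camptothecin omitted.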
DT40 TDP1 CPT = DT40-hTDP1 cell growth loss with CPT. chicken DT40 Tdp1-/-;hTDP1 cells + 20 nM CPT, ATP luminescence, 48 h. Potency, µM (top dose mostly 46.2 µM), most hits filed as inhibitors. 420,000 tested, 12% active; also: nearly all actives have a fitted effect of over 55% in size
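Cell growth measured by CellTiter-Glo luminescence after a minimum 48 h, 37 C compound exposure with 20 nM CPT in Tdp1-knockout DT40 cells stably expressing hTDP1, seeded 400/well; qHTS titration format.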
BCR signal inh = blocks chronic active B-cell receptor signaling | Potency, µM (titrated, usually from 46.1 µM), most hits filed as inhibitors | ABC-DLBCL IkBa-CBG/CBR reporter, luminescence ratio, 4 h | 340,000 tested, 0.05% active; active = well fitted inhibition curve with a large enough effect in the signal ratio, with a control signal flat, not every such curve was filed as active; inconclusive = small, poorly fitted or top-dose-only effect, or effect the other way, or a change in a side signal; the % refers to the signal ratio
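Doxycycline induced both beetle luciferases in TMD8 lymphoma cells; IKK-driven degradation limits the IkappaBalpha-fused green signal, while red luminescence normalises for cell number and nonspecific effects. Compounds tested up to 46 uM, 4 hrs.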
SW480 rerep = inducers of DNA re-replication in SW480 colon cancer cells; SW480 DNA re-replication, Hoechst DNA content imaging, 48 h; Potency, µM (titrated, usually from 46.1 µM), most hits filed as activators; 340,000 tested, 1.8% active; also: nearly all actives have a fitted effect of over 55% in size
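250 cells/well; 23 nL cpd via pin tool; 48 hr, 37 C, 5% CO2; Hoechst 40 min; imager read of total nuclear intensity, ex 405/em 500-530 nm.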
IL1B secr inh = inflammasome signaling inhibition, IL-1 beta readout; THP-1 LPS/ATP IL-1B secretion, AlphaLISA, 16 h; active compounds read low; activity change, % at 57.5 µM; 360,000 tested, 4.7% active; AID 743279; in the data active = activity change below about -50%; inconclusive = mostly about -30% to -49%
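THP-1 cells pretreated 1 hr with compounds (up to 57.5 uM final), then stimulated with LPS (250 ng/mL final) plus ATP (1.25 mM final); secreted IL-1B measured by AlphaLISA after 16 hr, decreased signal indicating inhibition.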
MCF10A rereplic = DNA re-replication induction in MCF 10a cells | MCF 10A DNA re-replication, Hoechst nuclear intensity, 48 h | Potency, µM (highest dose often 46.1 µM), hits mostly activators | 350,000 tested, 2.9% active | AID 624296; also: nearly all actives have a fitted effect of over 50% in size
A number is an active result; - = inactive; ? = inconclusive; . = not tested or not shown; [ ] = another dose, or the depositor's remark. Unless noted, calls follow the shape of the dose curve; as a rule, active = well fitted curve in the direction sought with a large enough effect; inconclusive = small, poorly fitted or top-dose-only effect, or another doubt; inactive = no such curve, though single readings can be large; an effect the other way counts as inactive or inconclusive.

SMILES	DT40 TDP1 no CPT	DT40 TDP1 CPT	BCR signal inh	SW480 rerep	IL1B secr inh	MCF10A rereplic
Nc1c(C(=O)NCCN2CCOCC2)c2nc3ccccc3nc2n1-c1ccc2c(c1)OCO2	?	?	?	-	-59.0	-
CCOc1cc(C(=O)NCc2ccc3c(c2)CCN3C(=O)c2ccc(F)cc2)cc(OCC)c1OCC	26µM	?	?	.	.	.
Cc1ccc(-n2ncc3c(Nc4ccc5c(c4)OCCO5)ncnc32)cc1Cl	23µM	?	-	.	.	.
CCc1nnc(NC(=O)CCC(=O)Nc2ccc(Cl)cc2)s1	-	-	-	-	-	-
CC(=O)N1SC(N)=NC1c1ccccc1 (centres undefined)	-	-	?	-	-	-
C[C@H]1COC(=O)[C@@H](CC(=O)OC(C)(C)C)C/C=C\C[C@@H](CC(=O)N(CCO)Cc2ccccc2)C(=O)N1	?	?	-	-	-	?
COc1ccc(-c2nnn(CC(=O)N(Cc3ccc(F)cc3)C(C(=O)NC3CCCC3)c3ccc(F)cc3)n2)cc1 (centres undefined)	?	21µM	.	-	-	?
COc1ccc(OC)c(Nc2ncnc3ccccc23)c1	-	-	-	-	-	-
CCCCCCCC#Cc1ccccc1/C=N/S(=O)c1ccc(C)cc1 (centres undefined)	18.4µM	11.6µM	-	-	-	-
NC(=O)c1ccccc1N/C=C/C(=O)c1ccc(Cl)cc1	?	?	?	-[9.22 µM]	-	?
Cc1ccc(-n2c(N)c(C(=O)Nc3ccccc3F)sc2=S)cc1C	-	?	?	-	-54	-
CCc1nccn1-c1cc(C(C)(C)C)nc2c(-c3ccc(Cl)cc3)cnn12	18µM	?	-	-	-	?
O=[N+]([O-])c1ccc(Oc2ccc(OCc3ccccc3)cc2)nc1	-	-	?	-	-80	-
CC(=O)c1ccc(N2CCN(C(=O)c3cc(-c4cccnc4)nc4ccc(Br)cc34)CC2)cc1	18µM	?	-	-	-	?
COc1ccc2ccccc2c1CN1CCc2nnc(C(NS(C)(=O)=O)C(C)C)n2CC1 (centres undefined)	-	?	.	.	.	.
CN(NC(=O)c1ccc(Cl)cc1)c1ncc(C(F)(F)F)cc1Cl	?	-	-	-	-	-
Cc1ccc(S(=O)(=O)N2CCCC2)cc1C(=O)NCCN1CCOCC1	-	-	-	-	-	-
Cc1ccc2nc3c(cc(C(=O)NCC4CCCO4)c(=N)n3C3CCCC3)c(=O)n2c1 (centres undefined)	?	-	-	-	-	?
COc1cnn(-c2ccc(F)cc2)c(=O)c1Br	-	-	-	-	-	-
CCc1ccc(CNC(=O)C2CCCN(S(=O)(=O)c3ccc4c(ccn4C)c3)C2)cc1 (centres undefined)	14.6µM	20.6µM	.	.	.	.
CC(=O)Cn1nnc2sc3c(c2c1=O)CCC(C(C)(C)C)C3 (centres undefined)	?	?	?	-	?	-
CC1=C(C(=O)N(C)C)CC(CC(=O)NCCc2ccccn2)C(=O)N1Cc1ccc(F)cc1 (centres undefined)	?	-	.	.	-	.
CC(=O)N1c2ccc(S(=O)(=O)N3CCC(C(=O)NCc4ccc(Cl)cc4)CC3)cc2CC1C (centres undefined)	?	18µM	-	?	-	23µM
CC(C)c1ccc(-n2nnnc2SCc2nc(N)nc(N)n2)cc1	?	?	.	.	-	.
CCC(Oc1ccccc1)C(=O)Nc1cc(-c2cccc(C)c2)nn1-c1ccccc1 (centres undefined)	-	-	.	.	.	.
SMILES	DT40 TDP1 no CPT	DT40 TDP1 CPT	BCR signal inh	SW480 rerep	IL1B secr inh	MCF10A rereplic
COc1ccc(Oc2ccc3c(C(F)(F)F)cc(C(F)(F)F)nc3n2)cc1	-	-	-	-	-	-
Clc1ccc(OCCCCCN2CCCC2)c(Br)c1	23µM	?	?	?	?	-
O=C(c1cc(COc2ccc3ncccc3c2)on1)N1CCCC(O)C1 (centres undefined)	21µM	?	-	-	-	-
C/C(=N\OCC(=O)OCC(=O)NC(=O)c1ccccc1)c1ccc2c(c1)OCO2	-	-	-	?	-	-
Cc1ccc(C(=O)Nc2ccc3oc(-c4ccc(C(C)(C)C)cc4)nc3c2)cc1	8.2µM	?	.	.	.	.
COc1cc(CN2CCCC(n3cc(C(=O)N4CCCCC4)nn3)C2)cc(OC)c1 (centres undefined)	23.1µM	?	.	.	.	.
COc1ccc(C(=O)N/N=C/c2cc3ccccc3[nH]c2=S)cc1	1.5µM	1.5µM	-	-	-	?
C(=N/Nc1nc(-c2ccccc2)cc(-c2ccccc2)n1)/c1cccnc1	16µM	?	?	-	-53	?
CC1(C(=O)NS(=O)(=O)c2ccccc2)CCN1C(=O)CCc1ccc(Cl)cc1Cl (centres undefined)	-	-	.	.	-	.
CCc1noc(C)c1C(=O)Nc1cc(Cl)ccc1N1CCOCC1	-	-	-	-	-	-
CCCCC(=O)NC(c1ccc(N(C)C)cc1)c1ccc2cccnc2c1O (centres undefined)	0.73µM	1µM	-	?	-	?
COC(=O)[C@]12CCCCC=C1N(Cc1cccc3ccccc13)C(=O)[C@H](CC(=O)NCCCN1CCCC1=O)C2	16.4µM	?	.	.	-	.
COc1ccc2c(-c3ccccc3)cc(N3CCOCC3)nc2c1	?	-	-	-	-	21µM
COC(=O)NCc1c(C)nn(-c2ccccc2)c1-n1cccc1	?	-	.	.	.	.
COc1ccc(S(=O)(=O)N[C@@H](C)C(=O)OCC(=O)Nc2cc3oc4ccccc4c3cc2OC)cc1	15µM	?	-	-	-	-
Cc1cc(C)c(NC(=O)Cn2c(=O)n(Cc3ccc(C(=O)NCc4ccco4)cc3)c(=O)c3sccc32)c(C)c1	-	?	.	.	.	.
NNc1nc(-c2ccccc2)c2cc(Br)ccc2n1	-	?	?	-	-	?
CN(c1ccccc1)S(=O)(=O)c1ccc(Cl)c(C(=O)OCC(=O)c2c(N)n(C)c(=O)n(C)c2=O)c1	?	23µM	.	-	-	?
COc1ccc(C(=O)NC2CC(C)(C)Cc3c2cnn3-c2ccccc2C)c(OC)c1OC (centres undefined)	16µM	23µM	-	-	-	?
CCOc1ccccc1NC(=O)C(=O)N/N=C/c1ccc([N+](=O)[O-])cc1	-	-	-	-	-	-
CC(C)(C)Cc1c(-c2ccc(Cl)cc2)nc2ccc(Br)cn12	?	?	.	.	-	.
Nc1ccc(Oc2ncccn2)cc1	23µM	?	?	-	-	-
Cc1ccc(NS(=O)(=O)c2cnc(N)nc2)c(C)c1	-	-	.	.	.	.
